Compound activity from PubChem BioAssay.
KB-V1 cytotox – kills drug-selected multidrug resistant KB-V1 cells | KB-V1 MDR cells viability, CellTiter-Glo, 72 h | 3.4% of 400,000 active | Potency, µM (series often up to 46.1 µM), usual class: cytotoxic; note: potency is the fitted concentration of half-maximal effect; % is set by controls: 0 for no effect and ±100 for the full control effect; nearly all actives have a fitted effect of over 60% in size
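Drug-selected KB-V1 cells, grown in DMEM lacking phenol red with 10% FBS, receive compound titrations; after three days at 37 degrees C, surviving cell ATP is quantified by CellTiter-Glo luminescence and responses normalized and curve-fitted.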
SW480 rerep – inducers of DNA re-replication in SW480 colon cancer cells | SW480 DNA re-replication, Hoechst DNA content imaging, 48 h | Potency, µM (series often up to 46.1 µM), without a hit: at the highest dose re-replication activation, actives largely listed as activators | AID 624297 | 1.8% of 340,000 active; note: potency is the fitted concentration of half-maximal effect; % of control where 0% means no effect; nearly all actives have a fitted effect of over 55% in size
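Hoechst fluorescence of nuclei (405 nm excitation, 500-530 nm emission) measured by plate-scanning imager after 48 hr compound exposure at 37 C; re-replication scored as increased number of nuclei with elevated intensity.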
MCF10A rereplic – inducers of DNA re-replication in MCF 10A breast cells. MCF 10A DNA re-replication, Hoechst nuclear intensity, 48 h. Potency, µM (titrated, usually from 46.1 µM), for inactives: at the top dose activity, positive = re-replication, hits mostly activators. 2.9% of 350,000 active. AID 624296; note: potency is the fitted concentration of half-maximal effect; % of control where 0% means no effect; nearly all actives have a fitted effect of over 50% in size
KB-3-1 tox – kills parental KB-3-1 adenocarcinoma cells; KB-3-1 viability, CellTiter-Glo ATP luminescence, 72 h; Potency, µM (highest dose often 46.1 µM), hits mostly cytotoxic; 1.4% of 400,000 active; AID 1347075; note: potency is the fitted concentration of half-maximal effect; % is set by controls: 0 for no effect and ±100 for the full control effect; nearly all actives have a fitted effect of over 60% in size
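Screening of KB-3-1 cells (DMEM, 10% FBS, phenol-red free) ran from lowest to highest compound concentration; after 72 h at 37 °C viability was read luminescently and curves fitted.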
IL-1B inflam inh – blocks inflammasome-driven IL-1 beta release | THP-1 LPS/ATP IL-1B secretion, AlphaLISA, 16 h; hits give low values | activity change, % at 57.5 µM | 4.7% of 360,000 active; in the data active = activity change below about -50%; inconclusive = mostly about -30% to -49%; note: % is set by controls: 0 for no effect and ±100 for the full control effect
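Secreted IL-1B measured by AlphaLISA bead assay after 16 h compound exposure of THP-1 cells; compounds (final up to 57.5 uM) added 1 h before LPS (250 ng/mL) and ATP (1.25 mM) stimulation; lower signal means less secretion.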
* marks the source's active call; other numbers are inactive results; i = inactive; ? = inconclusive; · = no result given; [ ] = remark or other dose. Only some compounds are listed: those with a hit (about 9.9% of all), similar ones and a draw of the others. Unless noted, calls come from the whole dose curve; as a rule, active = well fitted curve in the direction sought with a large enough effect; inconclusive = small, poorly fitted or top-dose-only effect, or another doubt; inactive = no such curve, though single readings can be large; an effect the other way counts as inactive or inconclusive.

SMILES	KB-V1 cytotox	SW480 rerep	MCF10A rereplic	KB-3-1 tox	IL-1B inflam inh
CCn1c(SCc2nc3ccccc3[nH]2)nnc1-c1cccs1	8.2µM*	-9%	-5%	i	-10
S=C(NCc1ccc2[nH]c3c(c2c1)CCCC3)Nc1ccccc1	i	?	21µM*	i	-19
Oc1c(C(c2cccc(Br)c2)N2CCCC2)sc2nc(-c3ccco3)nn12 (stereo unspecified)	i	·	·	i	·
CCN1CCN(CCNC(=O)c2ccc(/C=C3/Sc4ccccc4N(Cc4cccc(Cl)c4)C3=O)cc2)CC1	?	7%	21µM*	?	-99*
O=c1cc(O)c2sc(Nc3ccc(F)c(Cl)c3)nc2[nH]1	i	1%	18%	21µM*	21
COc1ccc(NC(=S)N2CCN(C(c3ccccc3)c3ccccc3)CC2)c(OC)c1	i	3%	20%	i	-59*
Cc1cc2ncc(C(N)=O)cn2n1	i	4.1µM*	29%	i	-5
Cc1cc(=O)c2cc(Br)ccc2[nH]1	16µM*	0%	4%	i	8
CCN1CCN(c2ccc(S(=O)(=O)N3CCCCC3)cc2NC(=O)/C=C/c2ccc(OC(F)F)cc2)CC1	i	?	?	?	-84*
C/C(Cc1ccccc1)=N\NC(=O)CNC(=O)c1ccccc1Br	i	1%	?	i	-6
CCOC(=O)N/N=C/c1cn(CCCOc2ccc(C)cc2)c2ccccc12	21µM*	?	10%	?	-12
Cc1nc2cc(C(=O)O)ccc2n1-c1ccc(C(C)C)cc1	i	·	·	i	·
Cc1cccc(C(=O)NC(=O)Nc2ccc(-n3nc(C(F)(F)F)cc3C(F)(F)F)cc2)c1	i	·	·	i	·
COCCn1c(-c2ccccc2)csc1=Nc1cccnc1	?	?	?	?	-11
Cc1nn2c(NCc3ccccn3)cc(C(C)(C)C)nc2c1-c1ccccc1	i	2.9µM*	2.6µM*	?	5
Nc1nc2c(nnn2C2CC(O)C(CO)O2)c(=O)[nH]1 (stereo unspecified)	1.3µM*	·	·	2.3µM*	26
CC(C)(C)c1ccc(C(=O)Nc2sc3c(c2C(=O)O)CCC3)cc1	?	-4%	21µM*	3.3µM*	17
COc1ccc(NC(=O)CC(=O)Nc2ccc(OC)cc2OC)c(OC)c1	21µM*	-10%	12%	i	-9
O=C(Nc1nc(-c2nc3ccccc3s2)cs1)c1ccco1	i	-13%	1%	i	-9
CCOc1[nH]n(-c2ccccc2)c(=O)c1C=Nc1ccc(C)cc1	i	1%	-6%	i	-25
COc1ccc(/C=N/n2cnc3c([nH]c4ccc(Br)cc43)c2=O)cc1CN1CCOCC1	?	?	?	?	-88*
COc1ccc(NC(=O)C2CCCN(C(=O)Nc3ccc(F)cc3)C2)cc1OC (stereo unspecified)	i	-9%	4%	?	8
O=C(Nc1ccc(SC(F)F)cc1)C1=COCCO1	i	-5%	-10%	i	-6
O=C(Nc1ccccc1)N1CCC(c2nc(-c3ccc(S(=O)(=O)N4CCOCC4)cc3)no2)CC1	4.1µM*	5.8µM*	1.8µM*	4.6µM*	42
CCOc1ccc(NC(=O)Cn2c(=O)n(Cc3ccc(C(=O)NCc4ccc(C)cc4)cc3)c(=O)c3ccccc32)cc1	i	·	·	i	·
SMILES	KB-V1 cytotox	SW480 rerep	MCF10A rereplic	KB-3-1 tox	IL-1B inflam inh
CC(C)(C)c1ccc(C(=O)Nc2ccc(NC(=O)c3ccco3)cc2)cc1	i	?	13µM*	i	7
Cc1ccc(NC(=S)NNc2ccc([N+](=O)[O-])cc2S(=O)(=O)Nc2ccccc2C(=O)O)cc1C	i	-3%	?	i	-11
CCCC1=C/C(=C/c2ccc(-c3ccccc3OC)o2)C(=O)O1	i	23µM*	10µM*	i	5
CCCn1c(CCC(=O)Nc2cccc(C)c2C)nc2cccnc21	?	·	·	i	·
CCCn1c(SCc2nc3sc(C)c(C)c3c(=O)[nH]2)nc2ccccc2c1=O	9.2µM*	-7%	?	i	-8
CCOC(=O)c1ccc2c(c1)nc(SCC(=O)c1cc3ccccc3o1)n2CC	18µM*	-1%	?	i	30
COc1cccc(CSc2nc3n(n2)C(CC(C)C)C(C(=O)Nc2ccccc2C)=C(C)N3)c1 (stereo unspecified)	i	·	·	i	·
CCN(CC)c1ccc2cc(-c3nnc(-c4ccccc4)o3)c(=O)oc2c1	?	?	?	?	10
Cc1cc(N2CCOCC2)nc(N2CCOCC2)c1C#N	7.3µM*	·	·	?	-20
N#CCCN/N=C(\Cc1nc2ccccc2[nH]1)c1ccccc1	i	0%	2%	i	-13
Cc1ccc(CNC(=O)c2c(-c3ccccc3Cl)noc2C)cc1	i	5%	?	?	18
N[C@H](CC(=O)O)C(=O)O	·	-6%	-4%	·	·
CC(=O)c1cccc(NC(=O)CSCc2ccc(Br)cc2)c1	18µM*	0%	-1%	i	-4
CCOc1ccc(/C=C/c2nc(C#N)c(NCCCOC)o2)cc1	2.1µM*	2.1µM*	3.7µM*	5.2µM*	-2
O=C(N/N=C/c1cc([N+](=O)[O-])ccc1Cl)c1cnccn1	i	5.2µM*	?	2.6µM*	25
CN(c1cccc(NC(=O)CN(c2ccc(C34CC5CC(CC(C5)C3)C4)cc2)S(C)(=O)=O)c1)S(C)(=O)=O	18µM*	-4%	5%	?	-5
O=C(NCc1ccccc1F)C(=O)NCC(c1ccco1)S(=O)(=O)c1cccs1 (stereo unspecified)	i	·	·	i	·
Cc1cc(-c2nnc(SCC(=O)Nc3cccc(F)c3)n2N)n[nH]1	i	-11%	-4%	i	4
COc1cc(-c2nn3c(C4CCCCC4)nnc3s2)cc(OC)c1OC	?	0%[9.22 µM]	?	i	-51*
COc1ccccc1Cn1c(=S)[nH]c2cc(C(=O)N3CCCC(C)C3)ccc2c1=O (stereo unspecified)	i	·	·	21µM*	-26
CCc1ccc(CN(C)C(=O)c2cc(COc3cccc4cnccc34)on2)cc1	i	-10%	21µM*	?	-6
COc1ccc(-c2cc(-c3cc(C)ccc3O)[nH]n2)cc1	?	?	18µM*	?	?
CCn1ncc(Br)c1C(=O)Nc1ccc2c(c1)OCCO2	21µM*	-8%	-1%	?	-12
